The whole screen tested about 220,000 compounds, of which about 2,000 (0.91%) were called active. Not shown: some 2% with an inconclusive outcome. A selection follows. Measured potencies and affinities stand elsewhere. A number with no mark means an inactive call. No stated cut-off is given here; in the data, inconclusive means inhibition above about 80% without an active follow-up result; inactive means below that; test concentration not stated here.
Assay: M. tuberculosis H37Rv growth inhibitors, H37Rv strain (AID 1626);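 further: bacteria incubated seven days before Alamar blue readout; 0% = bacteria only wells and 100% = bacteria with antibiotic wells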
Conditions: stronger effect = higher value, concentration not given here

Row | Structure (SMILES) | inhibition [%]
1 | O=C(O)C1(P(=O)(c2ccc(Cl)cc2)c2ccc(Cl)cc2)CC1 | 1.34
2 | CCc1ccc(OCC2c3cc(OC)c(OC)cc3CCN2C(=S)NCCOC)cc1 (stereo not given) | 0.42
3 | CSc1nnc(CNC(=O)c2ccccc2)n1-c1cccc(C)c1 | -0.55
4 | O=C(O)c1ccccc1N1C(=O)C2C3CCC(C3)C2C1=O (stereo not given) | -3.82
5 | CSC1=NCCN1C(=O)c1c(F)cccc1Cl | 1.18
6 | Cc1ccc(S(=O)(=O)N2CCOCC2)cc1C(=O)NCc1ccco1 | -8.9
7 | Cc1cc2ccccc2n1CCNC(=O)COc1ccccc1 | 13.1
8 | O=C(COc1ccc2ccccc2c1)NCCn1ccc2ccccc21 | 9.42
9 | Cc1nn(CC(=O)Nc2ccc3c(c2)nc2n3CCN(C3CCCCC3)C2)c(=O)c2ccccc12 | -1.06
10 | Cc1nn(Cc2ccc(Cl)c(Cl)c2)c(C)c1NC(=O)c1noc2c1CCCCC2 | -6.28
11 | COc1ccc(C(=O)CSc2nnc(-c3ccccn3)n2Cc2ccco2)cc1 | -7.14
12 | Cn1c(SCC(=O)c2ccc(F)cc2)nc2cccnc21 | 3.26
13 | COc1ccc(C(=O)CSc2nnc3ccc(-c4ccccn4)nn23)cc1 | 2.65
14 | Cc1nc2ccccc2nc1SCC(=O)c1ccccc1 | 8.55
15 | CCCc1nc(SCC(=O)c2ccc(F)cc2)c2ccccc2n1 | 8.42
16 | Cc1nc(-c2ccccn2)nc(SCC(=O)N2CCOCC2)c1Cl | 3.81
17 | Cc1ccc(NC(=O)COC(=O)c2ccc([N+](=O)[O-])o2)cc1S(=O)(=O)N1CCCCC1 | 8.45
18 | O=C1c2ccccc2C(=O)N1CN(C(=O)c1ccccc1)c1ccc(O)cc1 | -0.6
19 | Cc1cccnc1CCNC(=O)CCc1nnc(-c2ccccc2)o1 | 5.3
20 | CCCN1CCN(C(=O)c2ccc(Sc3ccc(C)cc3)c(NC(C)=O)c2)CC1 | 3.99
21 | CC(C)(C)c1ccccc1OCCCCN1CCCC1 | 6.1
22 | CC(C)(C)c1ccccc1OCCN1CCCC1 | -0.65
23 | CNC(=O)NC(=O)COC(=O)c1ccc(-n2c(C)ccc2C)cc1 | 20.2
24 | CCOc1ccc(NC(=O)CSc2nnc(C3CC3)n2C)cc1 | 27.2
25 | Cc1ccc(S(=O)(=O)N(CCCO)Cc2cc3c(C)ccc(C)c3[nH]c2=O)cc1 | -4.12

Row | Structure (SMILES) | inhibition [%]
26 | c1ccc(CN2CCN(c3nc4ccccc4n4cnnc34)CC2)cc1 | 6.21
27 | c1ccc(CC2CCN(c3nc4ccccc4n4nnnc34)CC2)cc1 | 12.1
28 | O=C(Nc1cccc(C(F)(F)F)c1)C1CCCN1S(=O)(=O)c1cccc2cccnc12 (stereo not given) | -8.3
29 | CCCNC(=O)c1ccc2c(=O)c(O)c(-c3ccc(OC)cc3)[nH]c2c1 | -8.43
30 | CCO[C@@H]1OC(C(=O)O)=C[C@H](C2CCCCC2)[C@H]1CCCO | 6.74
31 | CCN(CC)c1ccc(NC(=O)c2ccc(Br)o2)cc1 | -1.94
32 | CCOC(=O)NCCOC(=O)Nc1ccc(Cl)cc1 | 2.79
33 | CCCCOC(=O)Nc1ccc(C(=O)OC)cc1 | -7.29
34 | COc1ccc(NC(=O)c2ccc(Br)o2)cc1 | -11.7
35 | CCCCOC(=O)Nc1cccc(C(=O)OCC)c1 | 4
36 | CCOC(=O)c1ccc(NC(=O)c2cc(OC)c(OC)c(OC)c2Br)cc1 | 30.9
37 | CCCCOC(=O)Nc1ccc(C(N)=O)cc1 | -2.7
38 | CCCOC(=O)c1ccc(NC(=O)c2cc(OC)c(OC)c(OC)c2Br)cc1 | -1.63
39 | O=C1CCC2c3ccc4ccccc4c3CCN12 (stereo not given) | -9.72
40 | O=C(O)c1ccccc1C(=O)NCc1cccnc1 | -5.59
41 | COc1ccc(-n2c(C)nc3sc4c(c3c2=O)CCC4)cc1 | -4.02
42 | COc1ccc(-n2c(NN)nc3sc4c(c3c2=O)CCCC4)cc1 | 9.05
43 | CNC(C)C#Cc1ccc2c(=O)c3cc(C)c(C)cc3oc2c1 (stereo not given) | -0.56
44 | Cn1nc(C(=O)OCC(=O)Nc2ccc(S(N)(=O)=O)cc2)c2ccccc2c1=O | 4.62
45 | COc1ccc(CCNC(=O)CSCc2ccc(F)cc2)cc1OC | -4.44
46 | Cc1ccccc1OC(=O)CCC(=O)OCCCC(F)(F)C(F)(F)F | -4.35
47 | COCCCN1CCN(C2Cc3ccccc3Sc3ccc(Cl)cc32)CC1 (stereo not given) | 54.7
48 | c1ccc2c(c1)CC(N1CCCCC1)c1ccccc1N2 (stereo not given) | -6.95
49 | CCc1nnc(NC(=O)CSc2nc3cc4c(cc3cc2CC)OCCO4)s1 | 7.01
50 | Cn1c(CN2CCOCC2)nnc1SCC(N)=O | 7.64

Row | Structure (SMILES) | inhibition [%]
51 | O=C(NCCSCc1c(F)cccc1Cl)c1ccc(CN2CCOCC2)cc1 | 0.75
52 | CC1CCN(S(=O)(=O)N2CCC(C(=O)O)CC2)CC1 | -4.2
53 | C=CCNC(=O)NC(=O)CSc1nnc(C(F)(F)F)n1C | -4.51
54 | CCCCCCc1ccc(OCC(=O)O)cc1OCC(=O)O | -14.7
55 | CCCc1cc(=O)oc2cc(OCC(=O)OC)cc(OCC(=O)OC)c12 | 6.75
56 | Cn1c2ccc(F)cc2c2ncn(CC3CCCO3)c(=O)c21 (stereo not given) | -14
57 | CCCn1c(=O)c(C(=O)NCc2cccnc2)c(O)c2ccccc21 | -5.34
58 | CCCCCn1c(=O)c(C(=O)NCc2ccncc2)c(O)c2ccccc21 | 41.4
59 | CCCCn1c(=O)c(C(=O)NCc2ccncc2)c(O)c2ccccc21 | -0.26
60 | CC(C)Cn1c(=O)c(C(=O)Nc2cnccn2)c(O)c2ccccc21 | -13.3
61 | O=C(/C=C/c1ccco1)NC(=S)Nc1ccccn1 | 2.96
62 | COc1ccc(S(=O)(=O)N(C)C2CCN(C)CC2)cc1 | -0.56
63 | CC(=O)c1ccc(C(=O)N2CCC(CO)(Cc3cccc(C(F)(F)F)c3)CC2)cc1 | -0.21
64 | CC1=C(C(=O)NC2CCC(C)CC2)C2(CCC(C)CC2)OC1=O (stereo not given) | 3.77
65 | Cc1ccc(C(=O)C2C(=O)c3ccccc3C2=O)cc1 | 39.5
66 | CCc1ccc(/C=C/C(=O)c2c(C)cc(C)[nH]c2=O)cc1 | 8.7
67 | O=C(c1ccccc1)C1C(=O)c2ccccc2C1=O | -2.43
68 | Cc1ccc(/C=C/C(=O)c2ccccc2O)cc1 | 11.9
69 | CCc1ccc(/C=C/C(=O)c2ccc(S(=O)(=O)N(C)C)cc2)cc1 | 6.7
70 | COC(=O)C1C(=O)C(C(=O)/C=C/c2ccccc2)C(=O)CC1(C)C (stereo not given) | -2.58
71 | CNc1nc(-c2ccc3c(c2)CCN3C(=O)c2ccccc2F)cs1 | 0.06
72 | CC(C)(C)NC(=O)CN(C(=O)CSc1nnc(COc2ccccc2)o1)c1cccc(F)c1 | 4.71
73 | CC(C)OP(=O)(OC(C)C)C(NCc1ccccc1)c1ccccc1 (stereo not given) | 4.8
74 | COC(=O)c1c(-c2ccccc2)noc1C | -2.56
75 | COc1ccc(/C=N/NC(=O)Nc2nonc2N)cc1 | -4.3

Row | Structure (SMILES) | inhibition [%]
76 | OCCCNCc1cccc2ccccc12 | 3.9
77 | O=C(Nc1ccccc1Cl)c1csc(-c2cccnc2)n1 | 2.6
78 | Cc1[nH]c(C)c2c(=O)n(-c3ccccc3)ncc12 | 3.67
79 | CCCSc1cc(N2CCCC2)nc(-c2ccccc2)n1 | 6.61
80 | CCSc1cc(N2CCCC2)nc(-c2ccc(C)cc2)n1 | 3.04
81 | CC(C)(CC(=O)O)CC(=O)NNc1ncccc1C#N | 9.47
82 | CCOc1ccc(/C=N/N(C)c2ccccc2)cc1OC | 33.5
83 | O=C(O)C1CCCCC1C(=O)Nc1ccc(F)c(F)c1 (stereo not given) | 0.5
84 | Cc1ccc(NC(=O)C2CCCCC2C(=O)O)cc1C (stereo not given) | 1.55
85 | COc1cc(/C=N/NC(N)=O)ccc1OCC(=O)N1C(C)CCCC1C (stereo not given) | -1.38
86 | Cc1sc(N)c(C(=O)c2ccccc2)c1C | -10.3
87 | Nc1nc(Nc2ccccc2)sc1C(=O)c1ccccc1 | 36.1
88 | CN(C)/C=N/c1ncc(C(=O)c2ccccc2)s1 | -11.7
89 | O=C(c1ccccc1)c1cc2ccccc2o1 | 1.99
90 | COC(=O)CCCC1=CC2=C(c3ccccc3)C(=O)C(C)(OC(=O)C3CCCC3)C(=O)C2=CN1CCc1c[nH]c2ccccc12 (stereo not given) | 0.18
91 | COc1ccc(-n2c(C)cc(C(=O)Cn3nnc4ccccc4c3=O)c2C)cc1 | -8.34
92 | Cc1ccc(CN(c2ccc(C(=O)N3CCc4ccccc4C3)cc2)S(C)(=O)=O)cc1 | 6.8
93 | N#Cc1ccccc1Cn1cc(C(=O)c2cccs2)c2ccccc21 | 7.78
94 | Nc1nc(Nc2cccc(F)c2)nc(NCCO)c1[N+](=O)[O-] | 7.19
95 | CC1CCC(C(C)C)C(OC(=O)CSc2nccc(=O)[nH]2)C1 (stereo not given) | -8.76
96 | CC1CCC(C(C)C)C(OC(=O)COC(=O)c2ccc(=O)[nH]c2)C1 (stereo not given) | -0.66
97 | CC1CCC(C(C)C)C(OC(=O)Cn2nnc3c(cnn3-c3ccccc3)c2=O)C1 (stereo not given) | 1.77
98 | CC1CCC(C(C)C)C(OC(=O)COC(=O)c2ccc(N)cc2)C1 (stereo not given) | 68.7
99 | CC1CCC(C(C)C)C(OC(=O)COC(=O)c2ccccc2N)C1 (stereo not given) | 6.07
100 | CC1CCC(C(C)C)C(OC(=O)COC(=O)c2cccn2C)C1 (stereo not given) | -6.06
